From ChEMBL document CHEMBL3988442, “University of Dundee, Small-Polar-MMV Screening Library” (2021) come the findings set out here.

The experiment has as its target AMP-activated protein kinase, AMPK (Homo sapiens) (UniProt P54646+O43741+P54619+Q9UGJ0+Q9Y478+Q13131+Q9UGI9). Kind of experiment: AMP-dependent Kinase enzyme assay. An in vitro enzyme assay that detects ADP turnover that is directly proportional to AMPK activity. This uses naive AMPK that is activated during the assay with MK-8722. The experiment is classed as functional. Details: scale not given: direction of the effect not stated beside the values. The settings on record: 30 µM.
Regarding `O=C(O)CN(Cc1ccsc1)CC1CCCO1` (centres undefined), the Percent Effect is 10.1%. Turning to `COC(CNC(=O)c1ccc(NC(C)=O)cc1)c1cccc(Cl)c1` (centres undefined), the Percent Effect is 1.2%.

For `CC(CN1CCOC1=O)NC(=O)c1cccc2cc[nH]c12` (centres undefined), the Percent Effect stood at 8.07%.

Consider `Cc1ccc(OCc2occc2C(=O)N2CCCCC(N)C2)cc1` (centres undefined), for which the Percent Effect stood at 5.88%. `c1cc(CN2CCC[C@@H](Cn3nnc(-c4cnccn4)n3)C2)ccn1`: the Percent Effect stood at 6.31%. As for `CN1CCc2nc(C3CCCN(S(=O)(=O)c4ccccc4)C3)ncc2C1` (centres undefined), the Percent Effect was determined as 6.25%. In the case of `CC(=O)N1CCC(c2ncc(C(=O)Nc3ccccc3)c(C)n2)CC1`, the Percent Effect is 25%. Consider `O=S(=O)(NC1CCN(CC(F)(F)F)C1)c1cc(F)cc(F)c1` (centres undefined), for which the Percent Effect is 4.84%.

For the compound `Cc1cc(C(=O)N2CCNC(=O)C2)c(C)n1Cc1ccccn1`, the Percent Effect is -10.9%. For `CC(C)c1noc(C(C)N2CCN(Cc3noc(C4CC4)n3)CC2)n1` (centres undefined) the value was -0.511%; for `COc1cccc(CCC(=O)Nc2ccn(C)n2)c1OC`, 10.3%. For the compound `Cc1ccccc1S(=O)(=O)N[C@@H]1CC[C@@H](N2CCNC(=O)C2)[C@@H]1O`, the Percent Effect was found to be 5.3%. For the compound `O=C(c1cnccn1)N1CCCC(C2=Nc3ccccc3S(=O)(=O)N2)C1` (centres undefined), the Percent Effect was determined as 22%.

Consider `CC(C)(C)c1ncc2c(n1)CN(c1cc(NCCO)nc(N)n1)C2`, for which the Percent Effect is -194%. Take `CC(Oc1ccc2c(c1)OCO2)C(=O)N1CCC(c2ncc[nH]2)CC1` (centres undefined): the Percent Effect was found to be 4.41%. Take `Cc1ccc(Br)cc1C(=O)Nc1cc(C(N)=O)n(C)c1`: the Percent Effect was 0.519%. As to `CC(C)(CNc1c(C#N)cnc2ccc(Cl)cc12)C(N)=O`, the Percent Effect is 6.25%.

In the case of `Cc1cc(C(=O)NCCN2CCCC(C)C2)nn1C(C)(C)C` (centres undefined), the Percent Effect is -4.71%. As for `CCc1nc(CCNc2ncccc2C#N)sc1C`, the Percent Effect was -3.24%. For `O=C(CNc1ccc(OCC2CCOCC2)cc1)NCc1ccco1`, the Percent Effect turned out to be 0.773%.

Consider `CN(C)S(=O)(=O)N1CCC(C(O)c2ccc(Cl)cc2)CC1` (centres undefined), for which the Percent Effect turned out to be 4.77%. With `N#CC1(NC(=O)c2c(F)ccc(OC(F)F)c2F)CCOCC1` the figure was -2.32%; with `COc1cccc(NC(=O)CN(C(C)C)C2CC2)c1`, -0.663%. On to `COc1ccccc1C(=O)NCCC(=O)Nc1c(C)nn(C)c1C`, for which the Percent Effect is 9.26%. For the compound `CN1C(=O)[C@H]2CC[C@@H]1CN(C(=O)Nc1cccc3ccccc13)C2`, the Percent Effect is -18.9%.

Regarding `CC(C)c1nc(C2CCCN2CCS(C)(=O)=O)no1` (centres undefined), the Percent Effect is 6.84%.

For the compound `CCC(NC(=O)C(C)(C)C)c1ccccc1C` (centres undefined), the Percent Effect is 5.82%. Consider `Cc1noc(-c2ccc(N(C)Cc3nccs3)nc2)n1`, for which the Percent Effect is 5.7%. As for `O=C(Cn1cc(Cl)cn1)N1CCNC1=O`, the Percent Effect is -8.6%.

`CNc1nc(C(=O)NCC2CCOc3ccccc3C2)cs1` (centres undefined): the Percent Effect worked out at 1.74%. `CC(C)N(Cc1ccccn1)C(=O)CCC(=O)c1ccc(F)cc1F`: the Percent Effect is -0.0134%.

Consider `CC(C)(C)CN(CCC#N)C(=O)c1cccc(CC#N)c1`, for which the Percent Effect stood at 4.84%. As for `CC(=O)NCCCNC(=O)N1CCN(c2cc(F)ccc2F)CC1`, the Percent Effect was 6.39%. For `CC(CO)NC(=O)Nc1ccc(CC#N)cc1` (centres undefined) the value was -1.29%.

As to `CCC(C)Oc1ccc(CNCCNC(C)=O)cc1Cl` (centres undefined), the Percent Effect was -6.19%. As for `Cn1cc(NC(=O)N2CCCC2c2cccnc2)ccc1=O` (centres undefined), the Percent Effect was determined as 42.2%.

With `CCc1oc(C(=O)NC(C)Cc2cnccn2)cc1CN1CCCC1` (centres undefined), the Percent Effect was determined as 0.442%. In the case of `O=C1CN([C@@H]2CC[C@@H](NS(=O)(=O)c3ccccc3F)[C@H]2O)CCN1`, the Percent Effect was -4.46%. For `CCC(C(=O)NC1(CN2CCOCC2)CCCC1)n1cccn1` (centres undefined) the value was 5.49%.
